# LDHA inh: inhibitors of human lactate dehydrogenase A | P00338 | purified LDHA, NADH/diaphorase-resazurin fluorescence; hits give low values | activity change, % (values are at about 110 or 230 µM) | 480,000 compounds, 0.15% hits; in the data active means activity change below about -30%; inconclusive means mostly about -25% to -30%;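 further: plate controls were DMSO wells for no effect and wells without enzyme for full effect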
#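 Enzyme activity of human lactate dehydrogenase 5 (2 nM; 0.06 mM NADH, 0.2 mM pyruvate, 5 min, RT) is measured via a resazurin/diaphorase fluorescence readout of residual NADH.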
# Nrf2 activator: activators of Nrf2 (ARE) signaling; AREc32 ARE-luciferase reporter (MCF7-derived line), luminescence, 24 h; Potency, µM (top dose mostly 46.1 µM), inactives show at the highest dose activation, most hits filed as activators; 410,000 compounds, 0.31% hits; further: potency means the concentration at half of the fitted maximal effect; % of control where 0% means no effect; nearly all actives have a fitted effect of over 65% in size
#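 Nrf2 activation is followed as ARE-luciferase induction in the AREc32 line after one day of compound treatment; luminescence is read with Steady-Glo.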
# Nrf2 inh: inhibitors of Nrf2 signaling. A549 ARE-Fluc reporter, luciferase luminescence, 18-24 h. Potency, µM (doses to about 46 µM), for the others: top-dose activity change, negative = inhibition, usual class: inhibitors. 360,000 compounds, 2.1% hits; further: potency means the concentration at half of the fitted maximal effect; on the % scale 0 is the no-effect control and ±100 the full control effect; nearly all actives have a fitted effect of over 60% in size
#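 In this cell-based qHTS, ARE-driven firefly luciferase in A549 cells reports Nrf2 activity; the luminescent signal after BugLite lysis is the measured value, with a prior CellTiter-Fluor read for cell health.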
# ALOX12 inh: ALOX12 (human) lipoxygenase inhibition | purified 12hLO, xylenol orange hydroperoxide absorbance | P18054 | 580,000 compounds, 1.1% hits | Potency, µM (series often up to 108 µM), for the others: at the highest dose activity change, negative = inhibition, actives largely listed as inhibitors; further: potency means the concentration at half of the fitted maximal effect; on the % scale 0 is the no-effect control and ±100 the full control effect
#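 Hydroperoxide product was detected by ferrous iron/xylenol orange as the 573 to 405 nm absorbance ratio. Arachidonic acid at 40 uM (final) was turned over for 30 min at room temperature by 150 nM human 12hLO, pH 7.0 Hepes buffer, after 15 min compound preincubation.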
# A549 tox: counter-screen for Nrf2 inhibitors: cytotoxicity in A549 cells | A549 ARE-Fluc cells, CellTiter-Fluor viability, 18-24 h | Potency, µM (series often up to 46 µM), without a hit: top-dose activity change, negative = cytotoxicity, actives largely listed as inhibitors | 390,000 compounds, 0.16% hits | AID 504648; further: potency means the concentration at half of the fitted maximal effect; on the % scale 0 is the no-effect control and ±100 the full control effect
#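 Cytotoxicity counterscreen: CellTiter-Fluor fluorescence was measured in A549 ARE_Fluc cells after 18-24 h of compound exposure in a concentration series. The subsequent BugLite luminescent read reports ARE-luciferase activity.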
# IDH1 R132H inh: blocks human mutant IDH1 R132H enzyme | O75874 | IDH1-R132H enzyme, NADPH consumption, diaphorase/resazurin fluorescence | Potency, µM (titrated, usually from 76.6 µM), for the others: at the top dose activity change, negative = inhibition, usual class: inhibitors | 390,000 compounds, 0.093% hits; further: potency means the concentration at half of the fitted maximal effect; on the % scale 0 is the no-effect control and ±100 the full control effect; nearly all actives have a fitted effect of over 65% in size
# Target sequence (O75874 whole entry R132H, stated change not applied): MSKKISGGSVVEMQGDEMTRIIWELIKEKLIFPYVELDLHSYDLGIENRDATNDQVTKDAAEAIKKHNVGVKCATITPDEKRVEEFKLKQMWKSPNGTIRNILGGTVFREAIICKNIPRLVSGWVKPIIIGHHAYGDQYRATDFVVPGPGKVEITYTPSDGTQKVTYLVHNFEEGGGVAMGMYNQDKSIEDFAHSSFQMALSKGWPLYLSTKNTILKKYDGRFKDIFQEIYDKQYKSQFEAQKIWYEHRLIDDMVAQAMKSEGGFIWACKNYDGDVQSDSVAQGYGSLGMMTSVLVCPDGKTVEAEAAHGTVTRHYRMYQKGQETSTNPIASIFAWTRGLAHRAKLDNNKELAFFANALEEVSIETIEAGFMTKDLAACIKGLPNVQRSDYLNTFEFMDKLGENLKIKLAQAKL
#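 IDH1-R132H (0.5 ug/mL) preincubated 30 min with compound, then NADPH (0.016 mM) and alpha-KG (2 mM) added; 80 min at RT, pH 7.5. Remaining NADPH coupled via diaphorase/resazurin to fluorescence (540/590 nm); concentration-response curves normalized to no-enzyme control.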
# * marks the source's active call; other numbers are inactive results; ? = inconclusive; . = no result shown; ! = not confirmed by another sample; [ ] = remark or other dose. Rows were chosen to be rich in hits. Some 2.7% of all compounds tested hit in one or more screens of this group. Unless noted, the call rests on the fitted dose curve; in most records, active means well fitted curve in the direction sought with a large enough effect; inconclusive means small, poorly fitted or top-dose-only effect, or another doubt; inactive means no such curve, though single readings can be large; an effect the other way counts as inactive or inconclusive.
SMILES,LDHA inh,Nrf2 activator,Nrf2 inh,ALOX12 inh,A549 tox,IDH1 R132H inh
CNc1snc(C)c1C(=O)OCC(=O)c1cc(F)ccc1OC,2,?,12µM*,-3%,-8%,-14%
COc1ccccc1-n1cnc2c(c1=O)c1nc3ccccc3nc1n2-c1ccc(C)c(C)c1,-2,0%,5.8µM*,-21%,?,2%
COc1ccc(-c2ccc(-c3noc(-c4cc(OC)cc(OC)c4)n3)c(OC)n2)cc1,-9,-1%,1%,-14%,-6%,-1%
CCOC(=O)N1CCC(NC(=O)C2CCCN(Cc3nc(-c4cccc(Cl)c4)oc3C)C2)CC1 (stereo not drawn),0,1%,16µM*,6%,-16%,23%
C[C@@H](CC(=O)O)[C@@H](N)C(=O)O,.,.,.,20µM*!,.,.
O=S(=O)(Nc1cc(Sc2ncn[nH]2)c(O)c2ccccc12)c1ccccc1,51,-3%,?,?,?,24%
COc1ccccc1NC(=O)CSc1nncn2c1cc1sccc12,1,12%,-26%,-24%,2%,6%
Cc1ccc(S(=O)(=O)N2CCOC2CNC(=O)C(=O)NCCCc2ccccc2)cc1 (stereo not drawn),-14,0%,21µM*,?,0%,1%
O=C(NCC(O)COc1ccc(C(F)(F)F)cc1)C1CCCCC1 (stereo not drawn),-6,.,.,54%,.,.
O=C(Nc1ccc(-c2noc(-c3cccs3)n2)cc1)c1ccc(Br)o1,-3,.,.,-47%,.,.
COc1ccc(C(C)NC(=O)CC(C)(C)C)cc1OC (stereo not drawn),5,.,.,-23%,.,.
c1ccc(-c2nnc(-c3ccncc3)o2)cc1,2,4%,?,16%,23%,0%
Cc1nc(NS(=O)(=O)c2ccccc2)sc1NC(=O)Nc1ccc(Cl)cc1,-3,0%,7%,40µM*,0%,-1%
Cc1ccccc1OCCn1cc(C(=O)O)c2ccccc21,-2,0%,-2%,0%,-3%,-1%
O=C1CN(C(=O)CSc2nc(-c3ccc(Cl)cc3)cs2)c2ccccc2N1,-2,4%,23µM*,0%,1%,3%
Cc1cc(NC(=O)C(C)SCC(=O)Nc2ccccc2)no1 (stereo not drawn),3,.,.,-5%,.,.
Cc1ccccc1-c1noc(N)c1C#N,8,18µM*,2%,-20%,-3%,14%
N#C/C(=C/c1ccc(OC(F)F)cc1)C(N)=S,-5,.,.,32µM*,.,.
CC(C)Cn1c(SCC(=O)Nc2cccc(S(N)(=O)=O)c2)nc2ccccc2c1=O,1,0%,21µM*,6%,-20%,?
C[C@@H](N)C(=O)N1CCOc2c(O)cc(-c3ncc(C(F)(F)F)cc3Cl)cc2C1,.,.,.,16%,.,.
Cn1c(=O)c2c(nc(N3CCN(C(=O)c4ccco4)CC3)n2Cc2ccc(F)cc2)n(C)c1=O,-1,.,.,?,.,.
Cc1ccc(C(=O)N2CCC3(CC2)NC(=O)N(c2ccc(F)cc2)N3)cc1,.,.,.,3.2µM*,.,.
O=C(c1ccc(COc2ccccc2Cl)o1)N1CCN(Cc2ccc3c(c2)OCO3)CC1,0,4%,-14%,45µM*!,-10%,2%
O=C1C(=Cc2cccs2)Oc2ccccc21,-1,11µM*,-13%,-21%,0%,3%
CCOc1ccc(C(Nc2cccnc2)c2cc(Cl)c3cccnc3c2O)cc1 (stereo not drawn),9,23%,?,10µM*,0%,7%
SMILES,LDHA inh,Nrf2 activator,Nrf2 inh,ALOX12 inh,A549 tox,IDH1 R132H inh
CC(Sc1cccc2cccnc12)C(=O)NC(=O)NC(C)(C)C (stereo not drawn),1,.,.,13µM*,.,.
O=C(NCCSc1c[nH]c2ccccc12)c1ccc(Br)o1,0,0%,-12%,3%[57.4 µM],-9%,5%
C=CCC[C@H](Cc1ccc(F)cc1)C(=O)OC[C@H](Cc1c[nH]c2ccccc12)NC(=O)[C@@H](CC=C)CC(=O)N(CCO)Cc1ccccc1,3,-3%,?,-12%,?,0%
NC(=S)N/N=C1\CCCc2ccccc21,-2,.,.,?,.,.
O=C(/C=C/c1ccccc1Cl)Nc1cccc(S(=O)(=O)NC2=NCCCCC2)c1,1,15%,9.2µM*,-16%,?,9%
COc1cc(C(=O)Oc2ccc3c(=O)c(-c4ccccc4)coc3c2)cc(OC)c1OC,-32*,.,.,0%,.,.
Cc1cc(C(=O)OCC(=O)N2CCC(c3ccccc3)=N2)ccc1[N+](=O)[O-],-5,-1%,-3%,4%,-2%,6%
COc1ccc(C(=O)N2N=C(c3cccs3)CC2c2ccccc2O)cc1 (stereo not drawn),-4,7%,18µM*,-17%,?,-14%
CC(=O)c1cccc(NS(=O)(=O)c2ccc3[nH]c4c(c3c2)CCCCCC4)c1,0,4%,.,-24%,-22%,-16%
COc1cccc(NC(=O)CSC2=C(C#N)C(c3ccccc3C)C3=C(CCCC3=O)N2)c1 (stereo not drawn),9,.,.,?,.,.
Cc1cc(N2CCN(Cc3nc(C)no3)CC2)nc(C(C)C)n1,4,.,.,0%,.,.
O=C(NC1CCOC2(CCOCC2)C1)c1cn(CCN2CCNCC2)nn1 (stereo not drawn),.,.,.,22µM*,.,.
COc1cc(Br)cc(CN2CCN(C/C=C/c3ccccc3)CC2)c1O,9,0%,.,14µM*,-1%,6%
CCCOc1ccc(CNC(=O)Cn2ncn3c(cc4sc(CC)cc43)c2=O)cc1,-5,0%,3%,-8%,-5%,-2%
CC(C)(CNC(=O)c1ccc(S(=O)(=O)Nc2ccccc2F)cc1)N1CCOCC1,-8,2%,?,-17%,2%,-9%
CCOc1ccc(C=O)cc1-c1ccccc1,3,.,.,-19%,.,.
O=C(CSc1nnc(COc2ccc(Cl)cc2)n1Cc1ccco1)c1ccccc1F,-2,0%,13µM*,2%,?,2%
CN(CCC#N)c1ccc(/C=N/NC(N)=S)cc1,0,.,.,18µM*,.,.
CCn1c(COc2ccc(Cl)cc2)nnc1SCc1ccc(C#N)cc1,-4,3%,?,0%,1%,3%
CCc1c(C)sc(NC(=O)C2CC2)c1C#N,-5,.,.,28µM*,.,.
CCOC(=O)c1cc(S(=O)(=O)Nc2ccc3c(c2)OCCO3)[nH]n1,10,.,.,11µM*,.,.
CCCNC(=O)N1CCC(N2CC(OCCOC)C23CCCCC3)CC1 (stereo not drawn),.,.,.,-2%,.,.

# Screening results as filed in PubChem BioAssay.
